Data: PubChem BioAssay AID1851 (National Center for Advancing Translational Sciences (NCATS), 2009)
About 5,800 (36%) of roughly 16,000 compounds were called active. Another 23% or so got no clear call; they are omitted. The call rests on the fitted dose curve; in most records, active means well fitted curve in the direction sought with a large enough effect; inconclusive means small, poorly fitted or top-dose-only effect, or effect the other way; inactive means no such curve, though single readings can be large or run the other way. This is one part of the list.

What follows are compounds tested against Cytochrome P450 2C19 (Homo sapiens) (UniProt P33261) (assay: Cytochrome panel assay with activity outcomes). Details: recombinant CYP, pro-luciferin dealkylation, luminescence, p450-cyp2c19; series mostly up to 57.1 µM; activity, negative = inhibition: at the top concentration.
Chain of Cytochrome P450 2C19 (Homo sapiens) (P33261 whole entry, looked up): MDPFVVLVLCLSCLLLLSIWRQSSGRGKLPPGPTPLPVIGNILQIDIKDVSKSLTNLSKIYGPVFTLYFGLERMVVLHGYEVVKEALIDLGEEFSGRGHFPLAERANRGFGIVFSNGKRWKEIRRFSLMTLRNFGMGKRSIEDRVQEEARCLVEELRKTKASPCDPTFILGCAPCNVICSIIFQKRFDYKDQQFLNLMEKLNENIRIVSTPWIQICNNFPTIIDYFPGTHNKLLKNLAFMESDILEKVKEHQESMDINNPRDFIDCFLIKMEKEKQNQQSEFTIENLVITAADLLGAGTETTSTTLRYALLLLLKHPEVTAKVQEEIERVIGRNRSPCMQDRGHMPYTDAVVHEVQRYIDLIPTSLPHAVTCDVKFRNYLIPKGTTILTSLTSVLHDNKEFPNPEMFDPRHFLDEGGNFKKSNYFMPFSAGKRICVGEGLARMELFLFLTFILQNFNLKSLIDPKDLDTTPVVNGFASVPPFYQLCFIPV
On the % scale 0 is the no-effect control and ±100 the full control effect.

activity, negative = inhibition, inactive:
CC(=O)OCC(=O)[C@@]1(OC(C)=O)[C@H](C)C[C@H]2[C@@H]3C[C@H](F)C4=CC(=O)C=C[C@@]4(C)[C@]3(F)[C@H](O)C[C@@]21C -34.6% [at 25.6 µM], CC[C@H](C)N(C)C(=O)c1cc2ccccc2c(-c2ccccc2Cl)n1 -37%, CCCN1C[C@@H](CSC)C[C@H]2c3cccc4[nH]cc(c34)C[C@@H]21 43.8%, COc1ccc(NC(=O)CSc2nnc(C3CC3)n2N)cc1 -23.3%, Cc1ccc(O)c(C(=O)c2cc(C#N)c(=O)n(-c3c(C)n(C)n(-c4ccccc4)c3=O)c2)c1 -13.2%, Clc1ccc2c(NCCNC3CCCCC3)ccnc2c1 41% [at 11.4 µM], Cc1nnc(NC(=O)c2cccc(NC(=O)C(C)C)c2)s1 -13.6%, C#CCOCCCC(=O)O 22.8% [at 11.4 µM], N#Cc1cccc(NC(=O)N2CCC3(CC2)CCN(C(=O)c2csnn2)CC3)c1 15.6%, CNCCNS(=O)(=O)c1cccc2cnccc12 -28.3%, c1ccc(-c2cccc(N3CC4(CCNCC4)C3)c2)cc1 -26.2%, O=C(NCCc1ccc(Cl)cc1)c1ncn[nH]1 -101%, O=C(O)c1ccccc1C(=O)NNc1ccc(F)cc1 -84.8%, O=C(O)CNC(=O)c1ccccc1O 26.9% [at 11.4 µM], Cc1ccc(C(=O)N/N=C\c2ccc[nH]2)cc1[N+](=O)[O-] 1.23%, COc1ccc(CCNC(=O)Cn2c(=O)oc3ccccc32)cc1OC -24.7%, COc1ccc(C(=O)N2CCC3(CCCN(Cc4ccccc4OC)C3)CC2)cc1 -4.97%, Cc1nonc1NC(=O)N1CCCC1 32.4%, CN(C)C(=O)CN(c1ccc2c(c1)OCO2)S(C)(=O)=O -7.35%, CCOc1ccc2nc3cc(N=Nc4ccc(N)nc4N)ccc3c(N)c2c1 -6.5% [at 11.4 µM], CC(=O)Nc1ccc(S(=O)(=O)NC2(C(F)(F)F)NC(=O)N(c3ccc(Cl)cc3)C2=O)cc1 (centres undefined) 1.91%, CCN(CC)CCN1C(=O)c2cccc3cc(N)cc(c23)C1=O 44.4% [at 11.4 µM], CC(=O)OC[C@H]1O[C@@H](O/N=C(\C)CCC(=O)OC[C@@H]2O[C@H](C#Cc3ccccc3)C=C[C@@H]2Oc2ccc(C)cc2)[C@H](OC(C)=O)[C@@H](OC(C)=O)[C@H]1OC(C)=O -18.3% [at 11.4 µM], CO[C@@H]1/C=C\CC(=O)N[C@@H](C)C(=O)OC[C@H](NS(=O)(=O)c2ccc(C)cc2)[C@H](C)/C=C\CC(=O)OC[C@H]1C -0.432% [at 11.4 µM], COC(=O)C/C=C\[C@@H](C)[C@@H](/C=N\O[C@@H](C)CN1CCCCc2nc(C)c(C)cc21)NS(=O)(=O)c1ccc(C)cc1 -9.76% [at 11.4 µM], CCCS(=O)(=O)N1CCCC(C(=O)N2CCN(C(=O)OCC)CC2)C1 (centres undefined) 23%, COCc1nc2c([nH]1)c(=O)n(C)c(=O)n2CC(C)C -17%, CCc1nnc(NC(=O)CCC(=O)N2CCN(c3ccccn3)CC2)s1 -16.9%, N#C/C(=C\Nc1ccccn1)C(=O)C1CC1 -23.3% [at 11.4 µM], CC(C)NC(=O)COC(=O)c1cc(=O)[nH]c2ccccc12 2.4%, CN(C)S(=O)(=O)c1ccc(Nc2ccc(O)c3c2C(=O)c2c([N+](=O)[O-])ccc(O)c2C3=O)cc1 -34.2% [at 11.4 µM], O=C(O)c1cc(=O)c2ccc(Cl)cc2[nH]1 14.6%, C=CC[C@@H]1C=C[C@H](O/N=C(\C)CCN2CCc3nc(CC)c(CC)cc3C2)[C@H](CO)O1 -14% [at 11.4 µM], CN1CCN(CCCNC(=O)C2CCN(c3nnc(-n4cccc4)s3)CC2)CC1 -20.2%, Cc1cc2c(nc1C)CCCN2C[C@@H](O)CN1CCN(C)CC1 4.3% [at 11.4 µM], O=C(O)Cc1ccc(O)c(O)c1 -5.87%, CC(C)(C)N1C(=O)[C@H]2[C@H]3[C@H](O)[C@H](O)C/C(=N/NC(=O)OCc4ccccc4)[C@H]3CC[C@@H]2C1=O 41% [at 11.4 µM], N#Cc1ccc(OC(=O)c2ccc(N=C(N)N)cc2)cc1 14.4% [at 11.4 µM], Cc1[nH]c2ccccc2c1/C=C/c1cc[n+](C)cc1 -13.1%, Cn1c(=O)c(-c2ccc(Cl)cc2)nc2cnc(Oc3ccccc3)nc21 5.73%, CN1[C@@H](CC(=O)c2ccccc2)CCC[C@@H]1C[C@@H](O)c1ccccc1 15.4%, COc1c(O[C@H]2O[C@@H](CO)[C@@H](O)[C@@H](O)[C@@H]2O)cc2c(c1OC)-c1ccc(SC)c(=O)cc1[C@H](NC(C)=O)CC2 -33.1% [at 25.6 µM], COc1ccc(NC(=O)N2CC[C@@]3(CCCN(C(=O)c4cnccn4)C3)C2)cc1 17.4%, Cc1oc(-c2cccs2)[n+]([O-])c1C 14.9%, COc1ccc2cc3[n+](cc2c1OC)CCc1cc2c(cc1-3)OCO2 -19.4% [at 25.6 µM], CC[C@H](CN(C)C)C(=O)c1ccco1 8.39% [at 11.4 µM], COCC(=O)N1CCC[C@@]2(CCN(Cc3nccs3)C2)C1 -3.18%

AC50, inactive:
O=C(O)/C=C\[C@H](O)c1ccc(Cl)cc1, CCNc1ncc2nc(-c3ccccc3)c(=O)n(C3CC3)c2n1

AC50, active:
O=c1c(-c2cccs2)nc2cnc(N3CCNCC3)nc2n1Cc1cccs1 5.01 µM, C[C@@H]1O[C@H]2C3=C(C(=O)[C@H]4O[C@@H]4[C@H]3O)[C@@H]1[C@@H]1[C@@H](C)OC=C3[C@H](O)[C@H]4O[C@@H]4/C(=N\OCc4ccccc4)[C@]312 0.631 µM, COc1ccccc1CNc1nc(-c2cccc(C#N)c2)nc2ccccc12 3.98 µM, CCCC(=O)Nc1nnc(SCC(=O)NCc2cccs2)s1 14.1 µM, COc1cccc(N2C(=O)C(CC(=O)Nc3ccccc3)N(C3CCCCC3)C2=O)c1 (centres undefined) 4.47 µM, COc1ccccc1-c1nccc(NCc2ccccc2)n1 7.94 µM, Cc1ccc(C)c(N2CCN(C(=O)c3ccc4nc(-c5ccco5)c(-c5ccco5)nc4c3)CC2)c1 8.91 µM, CCn1c(O)c(/C=C2\C=Nc3ccccc32)sc1=Nc1ccc(C)cc1 2 µM, O=C(Nc1cc(C(F)(F)F)ccc1N1CCCCC1)c1ccc(Br)o1 11.2 µM, CCN(CC)S(=O)(=O)c1ccc(NC(=O)COC(=O)c2ccc(Br)o2)cc1 11.2 µM, O=C(OCc1nc2ccccc2[nH]1)C12CC3CC(CC(C3)C1)C2 2.51 µM, Cc1ccc(Nc2c([N+](=O)[O-])ccc3c2=NC2(CCCCC2)N=3)cc1 2.82 µM, NCCCCNS(=O)(=O)c1cccc2c(Cl)cccc12 0.1 µM, COC(=O)c1cc(OC)c(OC)cc1NC(=O)CSc1ccccc1 3.16 µM, COc1ccccc1-c1cncnc1Nc1ccc(F)cc1 5.01 µM, Cc1cccc(CNc2ncncc2-c2ccccc2C)c1 1 µM, O=C(CCl)Nc1ccc(Oc2cnc3ccccc3n2)cc1 5.01 µM, COC(=O)c1cc(Br)c(=O)n(CCc2ccc(O)cc2)c1 3.55 µM, COc1ncc2nc(C)c(=O)n(CCc3ccccc3)c2n1 25.1 µM, CCOc1ccc(OCCOc2ncnc3ccccc23)cc1 10 µM, N#Cc1c(-c2cccs2)nc(SCC(=O)c2cccs2)[nH]c1=O 15.8 µM, Nc1ncc(-c2ccccc2)n1CC1CCCO1 (centres undefined) 5.62 µM, CCCCCCOC(=O)C(C#N)c1nc2ccccc2nc1N1CCN(CC)CC1 (centres undefined) 8.91 µM, CCOC(=O)c1c(NC(=O)Nc2ccccc2)sc(C)c1C 5.01 µM, Cc1nn(-c2nc3ccccc3[nH]2)c(N)c1-c1ccc(Cl)cc1 4.47 µM, Cc1noc(C)c1-c1ccc2ncnc(NCc3cccnc3)c2c1 0.02 µM, Clc1ccccc1NN(Cc1ccncc1)c1ccccc1Cl 1.26 µM, CC(=O)c1sc(N)c(C(=O)OC(C)C)c1C 1.58 µM, COc1ccccc1NC(=O)Nc1nnc(-c2ccco2)s1 1.78 µM, COc1ccccc1CNCC(O)(c1ccc(Cl)cc1)c1ccc(Cl)cc1 2.82 µM, CC1(C)[C@@H]2CC[C@@]1(CS(=O)(=O)Nc1ccccc1)C(=O)C2 2 µM, COc1ccc(C(=O)NC(=S)NC(C)C)cc1Br 2.24 µM, COc1ccc(CCn2c(C)cc(C(=O)CSc3nc(N)cc(=O)[nH]3)c2C)cc1 3.55 µM, Cc1nn(-c2ccccc2)c(Cl)c1/C=N/NC(=O)c1ccco1 15.8 µM, Cc1ccc(-n2c(C)cc(/C=C(\C#N)C(=O)NCC3CCCO3)c2C)cc1 (centres undefined) 3.16 µM, CC(NC(=O)Cn1cnc([N+](=O)[O-])n1)c1ccccc1 (centres undefined) 39.8 µM, O=C(Nc1ccc(F)cc1)c1cc(S(=O)(=O)N2CCCCC2)cs1 22.4 µM, COC(=O)[C@@]1(Cc2ccc(OC)cc2)[C@H]2c3cc(C(=O)N4CCCC4)n(CCc4c[nH]c5ccc(O)cc45)c3C[C@H]2CN1C(=O)c1ccccc1 10 µM, COc1ccc(C(=O)Oc2cc(/C=N/NS(=O)(=O)c3ccc(C)cc3)ccc2OC)cc1 1.78 µM, COc1cnc(SCc2ccc(Cl)cc2)nc1Cl 1.58 µM
